Source: PMC4081100, “A DNA-binding-site landscape and regulatory network analysis for NAC transcription factors in Arabidopsis thaliana”

Assays:
Experiment in all cases: universal protein binding microarray (PBM); transcription factors of Arabidopsis thaliana; high values mean tight binding
Settings in all cases: protein: recombinant; tags: GST; chain copies: 2; dsDNA, one strand shown
GST-ANAC092(1-176) = molecular target: T1, GST-ANAC092(1-176) (Arabidopsis thaliana, UniProt Q9FKA0 1-176)
T1 sequence: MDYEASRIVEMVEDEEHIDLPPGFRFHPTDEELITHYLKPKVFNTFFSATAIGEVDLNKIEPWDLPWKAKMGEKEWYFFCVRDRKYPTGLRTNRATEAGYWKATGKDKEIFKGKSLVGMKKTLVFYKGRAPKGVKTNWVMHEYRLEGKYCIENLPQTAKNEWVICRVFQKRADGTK
Procedure, shortened: (§1)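 Binding is expressed as the normalised enrichment score (E-score). Proteins carrying a GST tag, whether NAC-domain, full-length or DNA-binding-domain forms, were induced in cells, and zinc acetate was added for zinc-finger proteins. After purification on glutathione–Sepharose 4B and quantification by A280 or anti-GST western blot, each was applied in duplicate at 200 to 500 nM final to custom all-10-mer Agilent 4 × 180K arrays made double-stranded by primer extension. Gapped and ungapped 8-mers were scored.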

GST-NTL6(1-168) = GST-NTL6(1-168) (Arabidopsis thaliana, UniProt Q9SCK6 1-168)
Chain of GST-NTL6(1-168) (Q9SCK6 1-168): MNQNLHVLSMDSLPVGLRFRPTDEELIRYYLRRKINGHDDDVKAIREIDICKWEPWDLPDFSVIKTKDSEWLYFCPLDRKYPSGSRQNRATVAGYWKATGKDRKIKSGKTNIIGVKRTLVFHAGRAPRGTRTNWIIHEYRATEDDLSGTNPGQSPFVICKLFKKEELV
Procedure, shortened: as §1

GST-ANAC019 NAC domain = molecular target: T2, GST-ANAC019 NAC domain (Arabidopsis thaliana, UniProt Q9C932 14-162)
T2 sequence: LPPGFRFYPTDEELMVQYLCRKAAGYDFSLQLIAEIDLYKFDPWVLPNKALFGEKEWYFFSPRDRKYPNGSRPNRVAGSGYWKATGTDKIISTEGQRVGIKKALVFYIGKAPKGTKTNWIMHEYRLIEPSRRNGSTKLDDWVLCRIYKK
Procedure, shortened: as §1

GST-ANAC055(1-171) = molecular target: T3, GST-ANAC055(1-171) (Arabidopsis thaliana, UniProt Q9LDY8 1-171)
T3 sequence: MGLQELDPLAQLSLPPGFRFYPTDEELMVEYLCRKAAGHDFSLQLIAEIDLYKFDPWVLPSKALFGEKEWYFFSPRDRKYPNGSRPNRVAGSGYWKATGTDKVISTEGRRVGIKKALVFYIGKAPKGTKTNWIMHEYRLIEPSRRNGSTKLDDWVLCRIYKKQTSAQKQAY
Procedure, shortened: as §1

GST-ATAF1 NAC domain = molecular target: T4, GST-ATAF1 NAC domain (Arabidopsis thaliana, UniProt Q39013 7-158)
T4 sequence: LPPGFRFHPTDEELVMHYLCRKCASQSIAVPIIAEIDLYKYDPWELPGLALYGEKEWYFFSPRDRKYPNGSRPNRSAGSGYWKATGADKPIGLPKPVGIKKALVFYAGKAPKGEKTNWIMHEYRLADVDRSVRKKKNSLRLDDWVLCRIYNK
Procedure, shortened: as §1

[1] = molecular target: T5, GST-ANAC092(1-285) full length (Arabidopsis thaliana, UniProt Q9FKA0 1-285)
T5 sequence: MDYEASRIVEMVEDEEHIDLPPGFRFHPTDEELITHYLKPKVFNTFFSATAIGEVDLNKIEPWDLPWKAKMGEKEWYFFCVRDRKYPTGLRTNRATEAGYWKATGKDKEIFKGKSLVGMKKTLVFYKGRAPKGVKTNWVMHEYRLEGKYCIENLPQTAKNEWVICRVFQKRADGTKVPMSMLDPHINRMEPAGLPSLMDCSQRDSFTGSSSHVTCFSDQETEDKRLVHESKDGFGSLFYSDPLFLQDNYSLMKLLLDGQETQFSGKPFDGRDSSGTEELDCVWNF
Procedure, shortened: as §1

GST-NST2(1-184) = molecular target: T6, GST-NST2(1-184) (Arabidopsis thaliana, UniProt Q9M274 1-184)
T6 sequence: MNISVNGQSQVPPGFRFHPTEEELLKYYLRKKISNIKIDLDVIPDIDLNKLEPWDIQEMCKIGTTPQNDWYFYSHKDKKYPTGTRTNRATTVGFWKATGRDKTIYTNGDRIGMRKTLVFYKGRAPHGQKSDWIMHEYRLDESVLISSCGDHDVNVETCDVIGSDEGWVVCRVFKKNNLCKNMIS
Procedure, shortened: as §1

GST-NTL8 NAC domain = molecular target: T7, GST-NTL8 NAC domain (Arabidopsis thaliana, UniProt Q9XIN7 14-156)
T7 sequence: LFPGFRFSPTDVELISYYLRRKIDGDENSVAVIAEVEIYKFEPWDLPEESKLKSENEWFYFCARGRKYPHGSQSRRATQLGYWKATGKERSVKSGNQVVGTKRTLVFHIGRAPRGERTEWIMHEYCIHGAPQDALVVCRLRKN
Procedure, shortened: as §1

GST-SND1(1-203) = molecular target: T8, GST-SND1(1-203) (Arabidopsis thaliana, UniProt Q9LPI7 1-203)
T8 sequence: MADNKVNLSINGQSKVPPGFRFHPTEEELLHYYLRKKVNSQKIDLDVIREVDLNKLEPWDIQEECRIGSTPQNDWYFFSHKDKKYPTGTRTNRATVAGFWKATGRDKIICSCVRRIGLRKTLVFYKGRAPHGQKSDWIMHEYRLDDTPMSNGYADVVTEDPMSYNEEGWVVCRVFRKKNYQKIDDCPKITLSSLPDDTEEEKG
Procedure, shortened: as §1

GST-VND3 NAC domain = molecular target: T9, GST-VND3 NAC domain (Arabidopsis thaliana, UniProt Q9FH59 12-162)
T9 sequence: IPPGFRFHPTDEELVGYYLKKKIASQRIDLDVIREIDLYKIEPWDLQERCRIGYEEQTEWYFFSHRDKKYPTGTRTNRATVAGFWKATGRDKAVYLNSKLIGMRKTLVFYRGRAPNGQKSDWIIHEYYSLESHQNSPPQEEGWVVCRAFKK
Procedure, shortened: as §1

GST-VND7 NAC domain = molecular target: T10, GST-VND7 NAC domain (Arabidopsis thaliana, UniProt Q9C8W9 9-158)
T10 sequence: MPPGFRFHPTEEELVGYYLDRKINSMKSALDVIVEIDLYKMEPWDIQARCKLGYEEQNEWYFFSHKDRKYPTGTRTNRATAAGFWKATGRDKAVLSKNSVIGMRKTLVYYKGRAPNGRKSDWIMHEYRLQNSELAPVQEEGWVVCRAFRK
Procedure, shortened: as §1

GST-NAP(1-166) = molecular target: T11, GST-NAP(1-166) (Arabidopsis thaliana, UniProt O49255 1-166)
T11 sequence: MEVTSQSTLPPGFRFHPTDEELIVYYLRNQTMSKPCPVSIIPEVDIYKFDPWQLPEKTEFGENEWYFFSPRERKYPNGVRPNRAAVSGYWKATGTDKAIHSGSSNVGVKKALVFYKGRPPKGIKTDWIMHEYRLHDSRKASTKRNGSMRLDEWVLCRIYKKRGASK
Procedure, shortened: as §1

| Sequence | binding signal (GST-ANAC092(1-176)) [E-score] | binding signal (GST-NTL6(1-168)) [E-score] | binding signal (GST-ANAC019 NAC domain) [E-score] | binding signal (GST-ANAC055(1-171)) [E-score] | binding signal (GST-ATAF1 NAC domain) [E-score] | binding signal [1] [E-score] | binding signal (GST-NST2(1-184)) [E-score] | binding signal (GST-NTL8 NAC domain) [E-score] | binding signal (GST-SND1(1-203)) [E-score] | binding signal (GST-VND3 NAC domain) [E-score] | binding signal (GST-VND7 NAC domain) [E-score] | binding signal (GST-NAP(1-166)) [E-score] |
| --- | --- | --- | --- | --- | --- | --- | --- | --- | --- | --- | --- | --- |
| ATTCCTTA | 0.103 | 0.486 | 0.0942 | 0.114 | 0.126 | 0.115 | 0.224 | 0.237 | 0.306 | 0.0907 | 0.064 |  |
| TAAGTTAA | 0.191 | 0.418 | 0.132 | 0.0747 | 0.157 | 0.3 | 0.184 |  | 0.297 | 0.188 | 0.0557 |  |
| CCACGTAA | 0.359 | 0.0826 | 0.432 | 0.37 | 0.306 | 0.393 | 0.157 | 0.167 | 0.0962 | 0.326 | 0.341 | 0.308 |
| TACGTAAA | 0.427 | 0.095 | 0.43 | 0.384 | 0.377 | 0.444 | 0.261 | 0.172 | 0.43 | 0.421 | 0.43 | 0.399 |
| ACGTAACA | 0.438 | 0.133 | 0.389 | 0.413 | 0.365 | 0.426 | 0.345 | 0.205 | 0.409 | 0.41 | 0.419 | 0.417 |
| CTTACTTC | 0.272 | 0.413 | 0.227 | 0.191 | 0.209 | 0.325 | 0.267 | 0.4 | 0.387 | 0.209 | 0.23 |  |
| CACACGCA | 0.453 | 0.0743 | 0.389 | 0.321 | 0.248 | 0.47 | 0.229 | 0.141 | 0.327 | 0.375 | 0.353 | 0.375 |
| CTACGTAA | 0.329 | 0.0836 | 0.352 | 0.295 | 0.316 | 0.378 | 0.0582 | 0.105 | 0.402 | 0.378 | 0.345 | 0.312 |
| GTACGCAA | 0.482 | 0.121 | 0.445 | 0.411 | 0.407 | 0.487 | 0.394 | 0.0545 | 0.47 | 0.413 | 0.437 | 0.456 |
| AAGCAATC | 0.384 | 0.324 | 0.21 | 0.0736 | 0.108 | 0.417 | 0.327 | 0.264 | 0.466 | 0.152 | 0.289 |  |
| ACGCAAAT | 0.418 | 0.0591 | 0.268 | 0.232 | 0.262 | 0.42 | 0.265 | 0.0579 | 0.325 | 0.325 | 0.281 | 0.235 |
| GCGTATAA | 0.375 | 0.0699 | 0.0915 | 0.23 | 0.229 | 0.409 | 0.285 | 0.11 | 0.399 | 0.213 | 0.161 | 0.181 |
| GAAGGTAA | 0.174 | 0.329 | 0.158 | 0.111 | 0.22 | 0.25 | 0.255 | 0.463 | 0.227 | 0.148 | 0.141 |  |
| AACGTAAG | 0.32 | 0.196 | 0.132 | 0.213 | 0.255 | 0.366 | 0.262 | 0.124 | 0.436 | 0.289 | 0.226 | 0.204 |
